Data on 14 compounds can be found in the supplement of paper PMC10037445.

Test [1] has as its system RAW-Dual. As to the kind of experiment: NF-kB SEAP reporter activity, fold change vs agonist alone; higher = enhanced NF-kB activity. The conditions noted are these: library stock concentration (final ~1000-fold dilution): 10 mM. Summed up: (§1)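 Reporter activity is given as fold change relative to agonist-alone wells. To measure it, 50 nL of library stock was pin-tooled onto RAW-Dual macrophages (50,000 cells/well, DMEM, 384-well plates), a PRR agonist followed 1 h later, and cells stayed at 37 °C, 5% CO2. Twenty hours on, supernatant was assayed for IRF (QuantiLuc luminescence) and NF-κB (QuantiBlue, 620 nm absorbance), and wells under 70% of agonist-control IncuCyte confluency in both mask sets were marked cytotoxic.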

In test [2] the test system is RAW-Dual. As to the kind of experiment: NF-kB SEAP reporter activity, fold change vs agonist alone; cytotoxicity flag (confluency mask): not cytotoxic; library stock concentration (final ~1000-fold dilution): 10 mM; higher = enhanced NF-kB activity. In short, it runs like this:
as §1

Test [3] deals with RAW-Dual. Description: NF-kB SEAP reporter activity, fold change vs agonist alone; cytotoxicity flag (confluency mask): cytotoxic (confluency <70% of control); library stock concentration (final ~1000-fold dilution): 10 mM; higher = enhanced NF-kB activity. Summed up:
as §1

The mark [4] stands for this setting: cytotoxicity flag (confluency mask): not cytotoxic, agonist: Imiquimod (TLR7) […].
[5] abbreviates: cytotoxicity flag (confluency mask): not cytotoxic, agonist: MPLA (TLR4) […].
Setting [6] is: agonist: ODN 1826 (TLR9) 0.5 ug/mL.
[7] abbreviates: agonist: Pam2CSK4 (TLR2/6) 0.1 ug/mL.
Setting [8] is: agonist: Pam3CSK4 (TLR2/1) 0.1 ug/mL.

Several values for one entry are separate records, joined by “and”; a condition that tells them apart may be missing. Identical values can stand only once. Over roughly 2,900 compounds, “NF-kB SEAP reporter activity, fold change vs agonist alone” has its median near 0.99; the highest 2% begin near 2.6. This excerpt belongs to a sample that is enriched for the highest values.

With `COc1cc(C)[nH]c(=O)c1CNC(=O)c1c(C)n(C(C)C2CCOCC2)c2ccccc12` (configuration not stated), the “NF-kB SEAP reporter activity” value in test [1] (setting [4]) amounted to 0.902; in test [1] (setting [5]), 1.02; in test [2] (agonist: LPS (TLR4) 0.1 ug/mL) it was 1.26; in test [2] (setting [6]), 1.05; in test [2] (setting [7]), 0.992; in test [2] (setting [8]), 0.786.
With `Cl[Te]1(Cl)(Cl)OCCO1.N`, the “NF-kB SEAP reporter activity” value in test [1] (setting [4]) came out at 0.792; in test [1] (setting [5]) it was 0.899; in test [2] (agonist: LPS (TLR4) 0.1 ug/mL) it was 1.39; in test [2] (setting [6]), 0.846; in test [2] (setting [7]), 0.912; in test [2] (setting [8]), 1.28.
On to `CCCCCc1cc(O)cc(O)c1`, for which the “NF-kB SEAP reporter activity” value in test [1] (setting [5]) worked out at 0.946; in test [2] (agonist: LPS (TLR4) 0.1 ug/mL), 1.11; in test [2] (setting [6]), 0.427; in test [2] (setting [7]), 0.966; in test [2] (setting [8]), 0.739.
As to `CCCCCCC[n+]1ccc(-c2cc[n+](CCCCCCC)cc2)cc1`, the “NF-kB SEAP reporter activity” value in test [1] (setting [4]) amounted to 1.32; in test [1] (setting [5]), 2.11; in test [2] (agonist: LPS (TLR4) 0.1 ug/mL), 3.95; in test [2] (setting [6]) it was 1.17; in test [2] (setting [7]), 1.02; in test [2] (setting [8]) it was 1.14.
Take `O=C([O-])C(Cl)Cl.[Na+]`: the “NF-kB SEAP reporter activity” value is 1.11 and 0.906 in test [2] (agonist: LPS (TLR4) 0.1 ug/mL); 1.14 and 0.982 in test [2] (setting [6]); 1.11 and 0.989 in test [2] (setting [7]); 1.19 and 1.32 in test [2] (setting [8]).
Take `CCNc1nc(Cl)nc(NC(C)C)n1`: the “NF-kB SEAP reporter activity” value in test [1] (setting [5]) was determined as 1.29; in test [2] (agonist: LPS (TLR4) 0.1 ug/mL), 1.55; in test [2] (setting [6]), 1.4; in test [2] (setting [7]), 1.5; in test [2] (setting [8]), 1.67.
Take `COc1ccc2c(c1OC)CN1CCc3cc4c(cc3C1C2)OCO4` (configuration not stated): the “NF-kB SEAP reporter activity” value in test [1] (setting [5]) is 1; in test [2] (agonist: LPS (TLR4) 0.1 ug/mL), 1.21; in test [2] (setting [6]), 1.04; in test [2] (setting [7]) it was 0.89; in test [2] (setting [8]), 1.26.
Turning to `COc1cc(C2c3cc4c(cc3C(O)C3COC(=O)C23)OCO4)cc(OC)c1OC` (configuration not stated), the “NF-kB SEAP reporter activity” value in test [1] (cytotoxicity flag (confluency mask): cytotoxic (confluency <70% of control), agonist: Imiquimod (TLR7) […]) stood at 1.61; in test [1] (cytotoxicity flag (confluency mask): cytotoxic (confluency <70% of control), agonist: MPLA (TLR4) […]) it was 1.92; in test [3] (agonist: LPS (TLR4) 0.1 ug/mL) it was 5.49; in test [3] (setting [6]), 2.81; in test [3] (setting [7]), 1.6; in test [3] (setting [8]), 2.18.
As for `COc1cc(C2c3cc4c(cc3C(O)C3COC(=O)C23)OCO4)cc(OC)c1O` (configuration not stated), the “NF-kB SEAP reporter activity” value in test [1] (setting [4]) turned out to be 2.53; in test [1] (setting [5]), 2.24; in test [2] (agonist: LPS (TLR4) 0.1 ug/mL) it was 3.91; in test [2] (setting [6]), 3.47; in test [2] (setting [7]), 2.24; in test [2] (setting [8]), 2.24.
As to `CC[N+](C)(CC)CCOC(=O)C(O)(c1ccccc1)c1ccccc1`, the “NF-kB SEAP reporter activity” value in test [1] (setting [5]) amounted to 1.01; in test [2] (agonist: LPS (TLR4) 0.1 ug/mL), 0.821; in test [2] (setting [6]), 0.989; in test [2] (setting [7]), 0.934; in test [2] (setting [8]), 1.39.
`COc1cc(-n2c(S)nc3ccccc3c2=O)c(Cl)cc1Cl`: the “NF-kB SEAP reporter activity” value in test [1] (setting [4]) was 0.851; in test [1] (setting [5]), 0.953; in test [2] (agonist: LPS (TLR4) 0.1 ug/mL), 1.4; in test [2] (setting [6]), 0.842; in test [2] (setting [7]), 0.849; in test [2] (setting [8]), 0.826.
Turning to `CCC1(c2c[nH]cn2)Cc2ccccc2C1.Cl`, the “NF-kB SEAP reporter activity” value worked out at 0.931 in test [1] (setting [5]); 0.796 in test [2] (agonist: LPS (TLR4) 0.1 ug/mL); 0.745 in test [2] (setting [6]); 0.9 in test [2] (setting [7]); 0.997 in test [2] (setting [8]).
With `CN1C2CCC1CC(=O)C2`, the “NF-kB SEAP reporter activity” value in test [1] (setting [4]) was determined as 1.66; in test [1] (setting [5]), 1.16; in test [2] (agonist: LPS (TLR4) 0.1 ug/mL) it was 0.911; in test [2] (setting [6]), 1.6; in test [2] (setting [7]), 1; in test [2] (setting [8]), 1.54.
On to `CCC1CN2CCC3(C(=O)Nc4ccccc43)C2CC1/C(=C\OC)C(=O)OC` (configuration not stated), for which the “NF-kB SEAP reporter activity” value was 0.907 in test [1] (setting [4]); 1.25 in test [1] (setting [5]); 1.1 in test [2] (agonist: LPS (TLR4) 0.1 ug/mL); 0.873 in test [2] (setting [6]); 0.87 in test [2] (setting [7]); 0.852 in test [2] (setting [8]).
